Test results from article PMC11006913.

Experiments:
NKX2-5 [1] = molecular target: NKX2-5 (Homo sapiens, UniProt P52952 125-210, R139K); test: PBM; 200 nM protein, PBS; conditions: dsDNA, one strand shown
NKX2-5 [2] = molecular target: NKX2-5 (Homo sapiens, UniProt P52952 125-210); test: PBM; 200 nM protein, PBS; conditions: dsDNA, one strand shown
Chain of NKX2-5 (Homo sapiens, UniProt P52952 125-210) (P52952 125-210): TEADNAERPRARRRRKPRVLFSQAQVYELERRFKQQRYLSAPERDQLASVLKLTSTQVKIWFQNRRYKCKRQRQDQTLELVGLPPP

Chain of NKX2-5 (Homo sapiens, UniProt P52952 125-210, R139K) (P52952 125-210 R139K): as the sequence (P52952 125-210) above, with R15K counted along it

Sequence | binding signal (NKX2-5 [1]) | binding signal (NKX2-5 [2])
TCACTCGA | 10.9 upbm affinity estimate (log intensity, higher = more binding, comparable within an allelic series) | 10.9 upbm affinity estimate (log intensity, higher = more binding, comparable within an allelic series)
ATAAGTGA | 12.2 upbm affinity estimate (log intensity, higher = more binding, comparable within an allelic series) | 12 upbm affinity estimate (log intensity, higher = more binding, comparable within an allelic series)
ACCATGGT | 9.14 upbm affinity estimate (log intensity, higher = more binding, comparable within an allelic series) | 9.06 upbm affinity estimate (log intensity, higher = more binding, comparable within an allelic series)
GCTGCGAC | 8.9 upbm affinity estimate (log intensity, higher = more binding, comparable within an allelic series) | 8.94 upbm affinity estimate (log intensity, higher = more binding, comparable within an allelic series)
CCGAGCCA | 9.01 upbm affinity estimate (log intensity, higher = more binding, comparable within an allelic series) | 9.05 upbm affinity estimate (log intensity, higher = more binding, comparable within an allelic series)
CCACTAGA | 11.3 upbm affinity estimate (log intensity, higher = more binding, comparable within an allelic series) | 11.2 upbm affinity estimate (log intensity, higher = more binding, comparable within an allelic series)
CGGCCAGC | 8.6 upbm affinity estimate (log intensity, higher = more binding, comparable within an allelic series) | 8.71 upbm affinity estimate (log intensity, higher = more binding, comparable within an allelic series)
GGCAAGCC | 8.94 upbm affinity estimate (log intensity, higher = more binding, comparable within an allelic series) | 8.92 upbm affinity estimate (log intensity, higher = more binding, comparable within an allelic series)
ACCAGGGC | 8.76 upbm affinity estimate (log intensity, higher = more binding, comparable within an allelic series) | 8.77 upbm affinity estimate (log intensity, higher = more binding, comparable within an allelic series)
CACTAAGC | 10.7 upbm affinity estimate (log intensity, higher = more binding, comparable within an allelic series) | 10.6 upbm affinity estimate (log intensity, higher = more binding, comparable within an allelic series)
AATCTTGA | 10.5 upbm affinity estimate (log intensity, higher = more binding, comparable within an allelic series) | 10.5 upbm affinity estimate (log intensity, higher = more binding, comparable within an allelic series)
AGCCACTC | 11.6 upbm affinity estimate (log intensity, higher = more binding, comparable within an allelic series) | 11.5 upbm affinity estimate (log intensity, higher = more binding, comparable within an allelic series)
CCTCTCGA | 11.2 upbm affinity estimate (log intensity, higher = more binding, comparable within an allelic series) | 11.3 upbm affinity estimate (log intensity, higher = more binding, comparable within an allelic series)
CACAGCCC | 9.06 upbm affinity estimate (log intensity, higher = more binding, comparable within an allelic series) | 9.02 upbm affinity estimate (log intensity, higher = more binding, comparable within an allelic series)
ACGTCCCG | 8.76 upbm affinity estimate (log intensity, higher = more binding, comparable within an allelic series) | 8.79 upbm affinity estimate (log intensity, higher = more binding, comparable within an allelic series)
CTGCCGCC | 8.73 upbm affinity estimate (log intensity, higher = more binding, comparable within an allelic series) | 8.63 upbm affinity estimate (log intensity, higher = more binding, comparable within an allelic series)
CAGTTGGC | 8.87 upbm affinity estimate (log intensity, higher = more binding, comparable within an allelic series) | 8.7 upbm affinity estimate (log intensity, higher = more binding, comparable within an allelic series)
GATGAGTA | 11 upbm affinity estimate (log intensity, higher = more binding, comparable within an allelic series) | 10.9 upbm affinity estimate (log intensity, higher = more binding, comparable within an allelic series)
ATAAGCGG | 10.3 upbm affinity estimate (log intensity, higher = more binding, comparable within an allelic series) | 10.3 upbm affinity estimate (log intensity, higher = more binding, comparable within an allelic series)
AAGTGAGT | 11.4 upbm affinity estimate (log intensity, higher = more binding, comparable within an allelic series) | 11.4 upbm affinity estimate (log intensity, higher = more binding, comparable within an allelic series)
AACGCGGA | 8.76 upbm affinity estimate (log intensity, higher = more binding, comparable within an allelic series) | 8.8 upbm affinity estimate (log intensity, higher = more binding, comparable within an allelic series)
CCGCAGTC | 8.8 upbm affinity estimate (log intensity, higher = more binding, comparable within an allelic series) | 8.72 upbm affinity estimate (log intensity, higher = more binding, comparable within an allelic series)
CCCTAAGA | 10.8 upbm affinity estimate (log intensity, higher = more binding, comparable within an allelic series) | 10.8 upbm affinity estimate (log intensity, higher = more binding, comparable within an allelic series)
CTCATAAG | 10.8 upbm affinity estimate (log intensity, higher = more binding, comparable within an allelic series) | 10.9 upbm affinity estimate (log intensity, higher = more binding, comparable within an allelic series)
ACCAAACC | 8.82 upbm affinity estimate (log intensity, higher = more binding, comparable within an allelic series) | 8.9 upbm affinity estimate (log intensity, higher = more binding, comparable within an allelic series)
GCAGACCA | 9.14 upbm affinity estimate (log intensity, higher = more binding, comparable within an allelic series) | 9.12 upbm affinity estimate (log intensity, higher = more binding, comparable within an allelic series)
CACGTCCC | 8.94 upbm affinity estimate (log intensity, higher = more binding, comparable within an allelic series) | 8.96 upbm affinity estimate (log intensity, higher = more binding, comparable within an allelic series)
CCGCACGG | 8.63 upbm affinity estimate (log intensity, higher = more binding, comparable within an allelic series) | 8.62 upbm affinity estimate (log intensity, higher = more binding, comparable within an allelic series)
ACCACTCT | 11.3 upbm affinity estimate (log intensity, higher = more binding, comparable within an allelic series) | 11.2 upbm affinity estimate (log intensity, higher = more binding, comparable within an allelic series)
CAATACTC | 10.2 upbm affinity estimate (log intensity, higher = more binding, comparable within an allelic series) | 10.2 upbm affinity estimate (log intensity, higher = more binding, comparable within an allelic series)
